Source: PubChem (National Center for Advancing Translational Sciences (NCATS))
p53ts 39C tox: qHTS Screen for Compounds that Selectively Target Cancer Cells with p53 Mutations: Cytotoxicity of p53ts Cells at the Nonpermissive Temperature; Potency, µM (top dose mostly 46.1 µM), inactives show at the top dose activity change, negative = cell killing, actives largely listed as cytotoxic; H1299-p53A138V viability at 39C, ATP luminescence, 24 h; actives 1.5% (n = 130,000); AID 902, 2007; note: % is set by controls: 0 for no effect and ±100 for the full control effect; nearly all actives have a fitted effect of over 55% in size
p53ts 32C kill: qHTS Screen for Compounds that Selectively Target Cancer Cells with p53 Mutations: Cytotoxicity of p53ts Cells at the Permissive Temperature; H1299-p53A138V at 32C, ATP luminescence viability, 24 h; Potency, µM (titrated, usually from 46.1 µM), without a hit: at the top dose activity change, negative = cytotoxicity, actives largely listed as cytotoxic; actives 0.93% (n = 130,000); AID 924, 2007;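 note: 0% = DMSO and -100% = full killing by reference compound; nearly all actives have a fitted effect of over 55% in size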
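H1299-p53 A138V cells (temperature-sensitive p53) exposed 24 h to up to 46 uM compound at 32C, where p53 is wild-type in conformation. Viability read as ATP luminescence and normalised to DMSO and 100 uM tamoxifen. AC50 fitted with the Hill equation.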
Imprint erasure: qHTS Assay for Compounds that Induce Erasure of Genomic Imprints; mouse ES Peg3-LacZ reporter, beta-gal luminescence, 40 h; Potency, µM (top dose mostly 60.7 µM), without a hit: top-dose activity change, positive = activation, most hits filed as activators; actives 0.02% (n = 110,000); AID 1948, 2009
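Readout: BetaGlo luminescence (5 min, room temp) for LacZ from the normally silent maternal Peg3 allele in female Peg3LacZ-Neo ES cells. Cells 300/well, 40 h, 37C, 5% CO2. Data normalized per plate to negative controls.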
Luciferase inh: qHTS Assay for Inhibitors of Firefly Luciferase | actives 2.2% (n = 72,000) | purified firefly luciferase, luminescence, 8 min | Potency, µM (titrated, usually from 57.1 µM), for the others: at the highest dose activity change, negative = inhibition, usual class: inhibitors; note: % is set by controls: 0 for no effect and ±100 for the full control effect; nearly all actives have a fitted effect of over 40% in size
Target sequence (P08659 whole entry, looked up): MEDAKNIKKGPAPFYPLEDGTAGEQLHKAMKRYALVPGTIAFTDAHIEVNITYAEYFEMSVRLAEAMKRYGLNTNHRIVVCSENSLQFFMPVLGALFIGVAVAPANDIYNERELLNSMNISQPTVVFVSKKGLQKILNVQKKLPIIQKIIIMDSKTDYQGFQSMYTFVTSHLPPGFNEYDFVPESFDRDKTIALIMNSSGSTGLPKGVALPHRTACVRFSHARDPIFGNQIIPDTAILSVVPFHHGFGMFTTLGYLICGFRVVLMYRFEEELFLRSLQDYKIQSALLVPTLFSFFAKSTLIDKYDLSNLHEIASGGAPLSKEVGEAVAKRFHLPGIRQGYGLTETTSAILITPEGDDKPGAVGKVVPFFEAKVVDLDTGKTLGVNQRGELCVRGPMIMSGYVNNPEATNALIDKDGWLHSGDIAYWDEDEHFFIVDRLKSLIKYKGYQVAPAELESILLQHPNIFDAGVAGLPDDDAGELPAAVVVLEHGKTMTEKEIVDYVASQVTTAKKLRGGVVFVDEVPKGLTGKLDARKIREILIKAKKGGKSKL
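Compounds were tested as concentration series (qHTS) against purified P. pyralis luciferase with luciferin and 10 uM ATP in 50 mM imidazole pH 7.2, 50 mM KCl, 7 mM MgCl2, 0.01% Tween 20, 0.05% BSA. Luminescence was read after 8 min at ambient temperature.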
IkB sig inh: IkB Signaling; ABC-DLBCL IkBa-CBG/CBR dual luciferase ratio, 4 h; response scale: scaled: untreated 0%, proteasome inhibitor 100%; Potency, µM (series often up to 57.1 µM), without a hit: top-dose IkBa stabilization activation; actives 0.04% (n = 110,000); active = well fitted curve in the direction sought with a large enough effect in the signal ratio, not every such curve was filed as active; inconclusive = small, poorly fitted or top-dose-only effect, or a change in a side signal; the % refers to the signal ratio;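 note: the direction sought is a rising ratio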
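Luminescence ratio of IκBα-fused green versus native red beetle luciferase in OCI-Ly3 cells, 4 h post-doxycycline with compound; red signal alone, scaled from basal (0%) to zero light (-100%), flagged nonspecific or cytotoxic effects.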
* = called active by the depositor; ? = inconclusive; . = no result given; ! = not active in a repeat; [ ] = dose if it differs, or a comment. A selection: hits, their analogues and other compounds. The true share with any hit is near 2.4%. Unless noted, calls come from the whole dose curve; as a rule, active = well fitted curve in the direction sought with a large enough effect; inconclusive = small, poorly fitted or top-dose-only effect, or another doubt; inactive = no such curve, though single readings can be large; an effect the other way counts as inactive or inconclusive. Potency is the fitted concentration of half-maximal effect.

SMILES	p53ts 39C tox	p53ts 32C kill	Imprint erasure	Luciferase inh	IkB sig inh
C[C@@]12CCC(=O)C=C1CC[C@H]1C2[C@@H](O)C[C@]2(C)[C@@H]1CC[C@@]2(O)C(=O)CO (stereo not given in full)	.	.	-8.4%[10.9 µM]	.	.
Nc1nonc1-c1nc2ccccc2n1Cc1c(Cl)cccc1Cl	?	-8.0%	-11.8%[10.9 µM]	.	?
O=C(NCCc1nc2ccccc2n1CCCOc1ccc(Cl)cc1)C1CCCCC1	15.8µM*	?	-5.1%[10.9 µM]	.	?
O=C(OCc1nc2ccccc2s1)c1cccs1	-4.4%	-7.7%	-5.3%	10µM*	11.1%
CCCn1c(Nc2nc3ccccc3n2C)nc2ccccc21	10µM*	?	-37.6%	-26.6%	?
CNS(=O)(=O)c1ccc(NC(=O)c2cnn3c(C(F)F)cc(-c4ccccc4)nc23)cc1	12.6µM*	6.4%	5.5%[10.9 µM]	.	-1.0%
COc1cccc(CNc2ncnc3c2nnn3C)c1	-12.3%	7.2%	7.9%[10.9 µM]	.	6.4%
COc1ccc(-c2cc(-c3cc(F)ccc3O)[nH]n2)cc1OC	-6.5%	7.6%	-30.5%	12.6µM*	?
O=C(/C=C\c1ccc(O)cc1)c1ccc(O)cc1O	34.8%	23.9%	.	25.1µM*	0.5%
Oc1[nH]c2ccccc2c1/C=N/c1nccs1	?	?	-31.8%	25.1µM*	1.1%
Cc1ccc(C)c(NC(=O)N2CCN(C(=O)c3nsc4ccccc34)CC2)c1	-5.9%	9.2%	-3.4%[10.9 µM]	.	0.9%
CCc1ccc(NS(=O)(=O)c2ccc3[nH]c4c(c3c2)CCCCCC4)cc1	20µM*	10.8%	-13.9%[10.9 µM]	.	4.4%
O=C(O)c1ccc(NC(=O)c2cc3ccccc3o2)cc1	10µM*	7.94µM*	-40.7%[10.9 µM]	.	?
Cn1cccc1C(=O)OCc1csc(-c2ccccc2)n1	?	?	-90.5%	7.94µM*	?
Oc1oc(-c2ccco2)nc1C=Nc1cccc(Cl)c1	.	.	.	-6.4%[25.5 µM]	.
CCCCNc1c(C(=O)OCC)c(C)nc2c1cnn2CC	15.8µM*!	36.7%	-15.4%	1.8%	?
CCCCOCc1cc(CN2CCN(c3cccc(Cl)c3)CC2)c(O)c2ncccc12	3.1%	4.6%	29.5%[10.9 µM]	.	-1.0%
O=C(Nc1ccc(CN2CCCCC2)cc1)c1ccc(Br)o1	-9.6%	-8.5%	-52.7%	12.6µM*	-1.3%
Cc1ccc(C(=O)Oc2ccc3c(c2)ncn3C)cc1	-1.8%	-8.6%	-9.9%	15.8µM*	-1.9%
CN1/C(=C\C(=O)c2cccs2)Sc2ccccc21	10µM*	10µM*	-86.2%	6.31µM*	?
C=CCOc1ccc(/C=C/C(C)=N\O)cc1	-21.6%	?	-64.1%	15.8µM*	0.4%
COc1cccc(-c2nccc(NCc3cccs3)n2)c1	12.6µM*	?	-18.0%	-22.8%[2.29 µM]	1.6%[11.4 µM]
Cc1cccc2c1N(CCOc1ccc(C(C)(C)C)cc1)C(=O)C2=O	3.8%	.	.	.	.
Cc1cc(NC(=O)c2cc3ccccc3o2)cc(C)c1OCC(=O)N1CCOCC1	-27.8%	?	-6.7%	15.8µM*	-3.7%
Cc1nc(NC(=O)c2ccc(Br)s2)sc1C(=O)N(C)C	?	12.6µM*	-47.5%	-24.0%	-1.0%
SMILES	p53ts 39C tox	p53ts 32C kill	Imprint erasure	Luciferase inh	IkB sig inh
CCN1CCN(c2cc(C)c3cc(NC(=O)/C=C/c4ccc(OCCC(C)C)cc4)ccc3n2)CC1	6.31µM*	11.8%	-32.3%[10.9 µM]	.	?
COc1cc(OC)cc(C(=O)Nn2c(C)nc3ccccc3c2=O)c1	8.0%	-0.4%	-4.7%	1.4%	-0.6%
CCCNC(=O)c1cc(-c2ccc(OC)cc2)on1	?	?	-33.3%	7.94µM*	7.2%
CCc1nnc(SCc2ccc(F)cc2Cl)c2cc3sccc3n12	7.4%	3.3%	-13.3%[10.9 µM]	.	-2.8%
Cc1ccc(NC(=O)CN2C(=O)C3(SCC(=O)N3c3ccc(F)c(F)c3)c3ccccc32)c(C)c1 (stereo not given)	-1.5%	2.5%	-9.2%[10.9 µM]	.	?
Cc1cc(Cl)ccc1OCC(=O)N(Cc1ccc(N(C)C)cc1)CC1CCCO1 (stereo not given)	-26.8%	20.0%	-10.2%[10.9 µM]	.	?
